From PubChem BioAssay
Calls of active or inactive are those of the source. Unless noted, the rule behind the calls is not given here.

How the values were obtained:
[1] = HepG2 liver cancer cell viability effects, profiling panel, resazurin fluorescence, 24 h, PK04 Diversity Set (AID 1172); conditions: higher = more signal
[2] = basal S. cerevisiae growth modulation, no modifier, primary screen, OD600, strain BY4716, 24 h, basal condition (AID 1173); conditions: OD600, 24 h, higher = more signal, called active from +8 up or from −8 down
[3] = MM1S myeloma cell viability, profiling panel, resazurin fluorescence, basal, 24 h, PK04 Diversity Set (AID 1174); conditions: higher = more signal, called active from +8 up or from −8 down;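 note: MM1S multiple myeloma cell line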
[4] = target: Dihydroorotate dehydrogenase (quinone), mitochondrial (Plasmodium falciparum (isolate 3D7)) (UniProt Q08210); assay: PfDHODH enzyme inhibitors, primary screen, biochemical, C-terminal His tag, absorbance 600 nm (AID 1175); conditions: DCIP absorbance 600 nm, higher = more signal, called active from +8 up or from −8 down;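 note: recombinant parasite enzyme with a five histidine tag at its C terminus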
Dihydroorotate dehydrogenase (quinone), mitochondrial (Plasmodium falciparum (isolate 3D7)), sequence (Q08210 whole entry, looked up): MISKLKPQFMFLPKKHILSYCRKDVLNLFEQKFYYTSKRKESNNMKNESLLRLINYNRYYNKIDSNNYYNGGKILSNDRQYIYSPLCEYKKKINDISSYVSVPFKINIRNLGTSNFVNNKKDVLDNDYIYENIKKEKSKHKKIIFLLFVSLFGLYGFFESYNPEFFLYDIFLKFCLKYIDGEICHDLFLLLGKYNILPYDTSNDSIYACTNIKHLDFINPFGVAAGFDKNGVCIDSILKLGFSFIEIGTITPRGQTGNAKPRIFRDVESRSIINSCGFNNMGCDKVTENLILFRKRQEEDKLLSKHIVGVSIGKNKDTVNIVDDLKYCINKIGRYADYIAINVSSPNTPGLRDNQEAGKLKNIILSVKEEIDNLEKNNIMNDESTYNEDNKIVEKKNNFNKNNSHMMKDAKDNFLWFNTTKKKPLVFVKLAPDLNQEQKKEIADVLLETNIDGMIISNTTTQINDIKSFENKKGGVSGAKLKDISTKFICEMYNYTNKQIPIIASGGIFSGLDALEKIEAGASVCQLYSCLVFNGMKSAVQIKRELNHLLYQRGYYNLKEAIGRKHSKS

[5] = P. aeruginosa biofilm formation inhibitors, primary screen, strain PAO1, LB-PBS medium, absorbance 600 nm (AID 1176); conditions: P. aeruginosa PAO1 growth/biofilm, A600, 12 h; higher = more signal
[6] = S. cerevisiae RM11-1a growth modifiers, primary screen, strain RM11-1a, OD600, basal, 24 h (AID 1177); conditions: OD600, 24 h, higher = more signal, called active from +8 up or from −8 down;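 note: cultures grown under basal conditions with no added stressor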
[7] = E. coli acrAB mutant growth effects, primary screen, E. coli filamentation inducers, strain DRC39, OD650, 24 h (AID 1178); conditions: higher = more signal, called active from +8 up or from −8 down;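 note: growth measured as culture turbidity by optical density at 650 nm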
[8] = E. coli acrAB mutant growth effects, primary screen, E. coli filamentation inducers, strain DRC39, OD650, 48 h (AID 1179);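 note: screen aims at cell division blockers that make cells filament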; conditions: E. coli DRC39 delta-acrAB growth, higher = more signal, called active from +8 up or from −8 down
[9] = RPMI8226 myeloma cell viability, profiling panel, resazurin fluorescence, basal, 24 h, PK04 Diversity Set (AID 1180); conditions: higher = more signal;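 note: RPMI8826 multiple myeloma cell line at 5000 cells per well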
[10] = target: E3 ubiquitin-protein ligase XIAP (Homo sapiens) (UniProt P98170); assay: XIAP binders, primary screen, biophysical, small-molecule microarray, fluorescence 635 nm (AID 1181); conditions: small-molecule microarray binding, higher = more signal;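 note: score merges 667 nm emission and signal to noise over triplicate slides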
E3 ubiquitin-protein ligase XIAP (Homo sapiens), sequence (P98170 whole entry, looked up): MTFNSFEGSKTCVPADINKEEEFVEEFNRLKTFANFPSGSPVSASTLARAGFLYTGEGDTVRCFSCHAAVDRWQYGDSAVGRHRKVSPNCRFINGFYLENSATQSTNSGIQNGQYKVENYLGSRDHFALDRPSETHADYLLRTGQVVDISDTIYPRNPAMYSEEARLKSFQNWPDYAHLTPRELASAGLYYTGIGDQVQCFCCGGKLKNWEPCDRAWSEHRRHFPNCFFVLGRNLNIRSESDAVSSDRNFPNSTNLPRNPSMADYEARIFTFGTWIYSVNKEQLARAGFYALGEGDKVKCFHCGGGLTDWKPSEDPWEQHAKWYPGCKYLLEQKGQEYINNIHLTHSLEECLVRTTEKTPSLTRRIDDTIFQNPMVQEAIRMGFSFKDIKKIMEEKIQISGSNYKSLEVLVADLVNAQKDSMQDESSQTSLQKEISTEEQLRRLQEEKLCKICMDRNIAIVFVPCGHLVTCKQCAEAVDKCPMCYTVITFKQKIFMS

[11] = tested on: XIP peptide (Xip251-270) binding; assay: small-molecule binders of XIP peptide, primary screen, biochemical, small-molecule microarray, fluorescence 635/667 nm, 0.1 µg/mL protein (AID 1182); conditions: fluorescent protein binding, 635 nm, higher = more signal, called active from +8 up or from −8 down
[12] = tested on: XIP peptide (Xip251-270); assay: small-molecule binders of XIP peptide, primary screen, biochemical, small-molecule microarray, fluorescence 635/667 nm, 0.5 µg/mL protein (AID 1183); conditions: small-molecule microarray binding, fluorescence 635 nm; higher = more signal
[13] = Plasmodium falciparum growth inhibition, primary screen, strain 3D7, DAPI fluorescence, 100 nL (AID 1184);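 note: parasites grown inside human red blood cells in medium with human serum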; conditions: P. falciparum 3D7 growth, 3 d, higher = more signal
[14] = target: Homeobox protein Hox-A13 (Mus musculus) (UniProt Q62424); assay: inhibitors of HoxA13-DNA binding, primary screen, biochemical, fluorescence polarization, labeled oligonucleotide (AID 1185); conditions: 15 min, higher = more signal, called active from +8 up or from −8 down
Homeobox protein Hox-A13 (Mus musculus), sequence (Q62424 whole entry, looked up): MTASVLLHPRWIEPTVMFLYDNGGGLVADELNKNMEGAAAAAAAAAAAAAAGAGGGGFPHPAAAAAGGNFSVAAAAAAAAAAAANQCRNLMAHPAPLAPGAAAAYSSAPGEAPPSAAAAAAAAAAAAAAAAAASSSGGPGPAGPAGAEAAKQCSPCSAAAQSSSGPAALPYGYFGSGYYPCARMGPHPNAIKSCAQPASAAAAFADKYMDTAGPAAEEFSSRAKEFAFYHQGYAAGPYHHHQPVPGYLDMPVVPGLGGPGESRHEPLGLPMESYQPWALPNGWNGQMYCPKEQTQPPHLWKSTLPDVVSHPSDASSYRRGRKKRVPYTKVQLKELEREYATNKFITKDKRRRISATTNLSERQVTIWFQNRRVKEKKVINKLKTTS

[15] = inhibitors of hydroxyurea-induced Chk1 phosphorylation, primary screen, imaging, HeLa, phospho-Chk1 antibody, percent positive cells (AID 1186); conditions: hydroxyurea-induced phospho-Chk1 immunofluorescence imaging, higher = more signal
[16] = inhibitors of hydroxyurea-induced Chk1 phosphorylation, primary screen, imaging, HeLa, phospho-Chk1 nuclear intensity (AID 1187); conditions: hydroxyurea-induced phospho-Chk1 immunofluorescence imaging, higher = more signal

| SMILES | z-score [1] | z-score [2] | z-score [3] | composite z-score [4] | z-score [5] | z-score [6] | z-score [7] | z-score [8] | z-score [9] | composite z-score [10] | composite z-score [11] | composite z-score [12] | z-score [13] | z-score [14] | z-score [15] | z-score [16] |
| --- | --- | --- | --- | --- | --- | --- | --- | --- | --- | --- | --- | --- | --- | --- | --- | --- |
| O=C1NC(=O)C2C1C=CC(C(O)c1cc(C(F)(F)F)cc(C(F)(F)F)c1)N2Nc1ccccn1 (centres undefined) | -0.85 | 0.885 (inactive) | -1.27 (inactive) | -1.14 (inactive) | 1.36 (inactive) | 0.0176 (inactive) | -0.509 (inactive) | -1.42 (inactive) | -1.2 | -0.152 | 0.604 (inactive) | 0.797 | -0.352 | -3.28 (inactive) | 0.429 (inactive) | 0.178 (inactive) |
| COC(=O)[C@@]1(Cc2ccc(F)cc2)[C@H]2c3cc(C(=O)N(C)C)n(Cc4ccc(Cl)c(C(F)(F)F)c4)c3C[C@H]2CN1C(=O)c1ccccc1 | -0.81 | 0.359 (inactive) | -2.72 (inactive) | 0.117 (inactive) | 1.09 (inactive) | -0.285 (inactive) | -1.2 (inactive) | -0.531 (inactive) | -3.26 | 0.929 | -0.512 (inactive) | 0.503 | -1.6 | -2.75 (inactive) | 1.09 (inactive) | 0.528 (inactive) |
| COCCOC(=O)N1C(=O)[C@@]2(c3ccccc31)[C@H](c1ccccc1OCCO)N1[C@H](c3ccccc3)[C@H](c3ccccc3)OC(=O)[C@H]1[C@@H]2C(=O)N1CCN(c2ncccn2)CC1 | -0.0332 | 2.64 (inactive) | -1.39 (inactive) | -0.539 (inactive) | 3.61 (inactive) | 3.08 (inactive) | -0.233 (inactive) | 0.176 (inactive) | -0.862 | -0.16 | 1.04 (inactive) | 0.799 | -2.2 | -1.99 (inactive) | 0.0172 (inactive) | 0.0629 (inactive) |
| NC(=O)NCC#Cc1ccc2c(c1)[C@]1(C(=O)N2)[C@H](C(N)=O)[C@H]2C(=O)O[C@H](c3ccccc3)[C@H](c3ccccc3)N2[C@@H]1c1ccc(O)cc1 | 0.584 | -0.911 (inactive) | 0.204 (inactive) | -0.405 (inactive) | -0.212 (inactive) | -0.732 (inactive) | 0.0883 (inactive) | -0.612 (inactive) | -0.0275 | 0.156 | 1.49 (inactive) | 0.109 | -0.19 | -5.36 (inactive) | 0.0619 (inactive) | 0.044 (inactive) |
| COC(=O)[C@@]1(CCC(=O)OC(C)(C)C)N=C(c2ccc(OCCCO)cc2)O[C@H]1c1ccccc1N=[N+]=[N-] | -1.15 | 0.381 (inactive) | -6.96 (inactive) | 0.414 (inactive) | 2.78 (inactive) | 1 (inactive) | 0.276 (inactive) | -0.903 (inactive) | -5.04 | 0.168 | 1.35 (inactive) | 0.664 | -2.33 | -2.14 (inactive) | 0.114 (inactive) | -0.229 (inactive) |
| O=C1N(Cc2ccccc2)c2ccccc2[C@@H]2OC(c3ccc(OCCCO)cc3)=N[C@]12CCS(=O)(=O)c1ccccc1 | -0.477 | 1.48 (inactive) | -0.444 (inactive) | -0.244 (inactive) | 1.71 (inactive) | 2.25 (inactive) | -0.0853 (inactive) | -0.292 (inactive) | -0.18 | -0.0918 | 0.7 (inactive) | 0.677 | -2.13 | 1.28 (inactive) | -0.413 (inactive) | -0.77 (inactive) |
| C=CCOC(=O)[C@H]1[C@@H]2C(=O)O[C@@H](c3ccccc3)[C@@H](c3ccccc3)N2[C@@H](c2ccc(OCCOC(=O)[C@@H]3C[C@@H]4C(=O)N[C@@H](CC(C)C)C(=O)N4[C@@H]3c3ccc(O)cc3)cc2)[C@]12C(=O)Nc1ccccc12 | 0.256 | 1.23 (inactive) | -0.347 (inactive) | -0.295 (inactive) | 2.94 (inactive) | 2.05 (inactive) | -0.149 (inactive) | -0.72 (inactive) | 0.169 | -0.0559 | 1.25 (inactive) | 0.802 | -1.66 | -0.596 (inactive) | 0.659 (inactive) | 0.991 (inactive) |
| COc1ccc(CCNC(=O)[C@@]2(Sc3ccc(C)cc3)CC(=O)N(C3Cc4ccccc4C3)[C@@H]2c2ccc(CO)cc2I)cc1 | 0.0641 | -3.1 (inactive) | -2.13 (inactive) | 0.371 (inactive) | -0.171 (inactive) | 1 (inactive) | 0.0559 (inactive) | -0.325 (inactive) | -1.43 | 0.148 | -0.0449 (inactive) | 0.81 | -0.725 | -2.4 (inactive) | 0.136 (inactive) | 0.684 (inactive) |
| CN(C)CCCCCCNC(=O)[C@@H]1C[C@@H]2C(=O)N[C@@H](Cc3ccccc3)C(=O)N2[C@@H]1c1ccc(O)cc1 | -0.591 | -0.58 (inactive) | -1.09 (inactive) | 0.0288 (inactive) | -0.0059 (inactive) | 0.179 (inactive) | -0.725 (inactive) | -1.25 (inactive) | -0.974 | 0.458 | 0.594 (inactive) | 0.887 | -1.19 | -2.65 (inactive) | -0.165 (inactive) | 0.272 (inactive) |
